Test results reported in PubChem BioAssay.
The source made the active and inactive calls.

Key:
[1] = system: PRMT1 (protein arginine N-methyltransferase 1); assay: small molecules binding arginine methyltransferase PRMT1 – biochemical, small-molecule microarray, 635 nm fluorescence, primary screen (AID 1088); conditions: higher = more signal;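 further: binding of Prmt1 protein to compounds spotted on small-molecule microarray slides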
[2] = growth effects on S. cerevisiae YJM789 – YJM789 clinical isolate, OD600, 24 h, basal, primary screen (AID 1089); conditions: higher = more signal, called active from +8 up or from −8 down;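 further: growth of clinical yeast isolate S. cerevisiae YJM 789 seeded 1000 cells per well; test concentration not given here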
[3] = S. pombe growth modifiers, basal conditions – strain 972, OD600, 24 h, no modulator, primary screen (AID 1090);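 further: basal condition with compound alone and no growth modifier present; test concentration not given here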; conditions: S. pombe 972 growth, higher = more signal, called active from +8 up or from −8 down
[4] = budding yeast growth modifiers under rapamycin – strain BY4716, OD600, 96 h, primary screen (AID 1091); further: test concentration not given here; conditions: S. cerevisiae BY4716 + rapamycin, higher = more signal, called active from +8 up or from −8 down
[5] = biological target: Torsin-1A-interacting protein 2 (Homo sapiens) (UniProt Q8NFQ8); assay: small molecules binding lysate-expressed LULL1 – cell lysate, human LULL1 lysate, 635/667 nm fluorescence, primary screen (AID 1092); conditions: small-molecule microarray, hLULL1 lysate binding, 635 nm fluorescence; higher = more signal;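 further: probe is lysate of COS7 cells overexpressing human LULL1; score merges per-feature 667 nm fluorescence with signal-to-noise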
[6] = optical density change of DRC41 E. coli – strain DRC41, OD650, 24 h, E. coli filamentation project, primary screen (AID 1093);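 further: MC1000 strain lacking acrAB efflux and sulA so SOS filamentation is blocked; test concentration not given here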; conditions: E. coli DRC41 growth, higher = more signal, called active from +8 up or from −8 down
[7] = probe aLefty2 binding to arrayed compounds – biochemical, biotinylated probe, 635/667 nm fluorescence, primary screen (AID 1094); conditions: small-molecule microarray, higher = more signal;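 further: score merges spot fluorescence near 667 nm with spot signal-to-noise ratio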
[8] = system: Noggin (protein binding on small-molecule microarray); assay: small molecules binding Noggin protein – biochemical, 635/667 nm fluorescence, primary screen (AID 1095); conditions: 635 nm fluorescence, higher = more signal;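 further: score merges 667 nm feature fluorescence with signal to noise over triplicate slides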
[9] = biological target: Neurogenic locus notch homolog protein 3 (Homo sapiens) (UniProt Q9UM47); assay: small molecules binding NOTCH3 protein – biochemical, 635/667 nm fluorescence, primary screen (AID 1096); conditions: small-molecule microarray, 635 nm fluorescence, higher = more signal
[10] = probe aEGFR binding to arrayed compounds – biochemical, biotinylated probe, 635/667 nm fluorescence, primary screen (AID 1097); conditions: small-molecule microarray, higher = more signal;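 further: probe is a biotinylated anti-EGFR antibody binding compounds printed on slides; score combines fluorescence near 667 nm and signal to noise of each spot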
[11] = system: Plasmodium falciparum Sir2 (PF13_0152, Sir2A); assay: Plasmodium falciparum Sir2A binding compounds – biochemical, small-molecule microarray, 635 nm fluorescence, primary screen (AID 1098); conditions: fluorescence 635 nm, higher = more signal;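 further: score merges spot fluorescence intensity with its signal-to-noise ratio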
[12] = probe aDKK1 binding to arrayed compounds – biochemical, biotinylated probe, 635/667 nm fluorescence, primary screen (AID 1099); conditions: small-molecule microarray, higher = more signal;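 further: score merges 667nm spot fluorescence with signal to noise across triplicate slides; reference of the scale not given here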
[13] = probe aCHRDL2 binding to arrayed compounds – biochemical, biotinylated probe, 635/667 nm fluorescence, primary screen (AID 1100); conditions: small-molecule microarray, higher = more signal
[14] = change in splice reporter luminescence, either direction, cell-based, HEK293, spliceosome inhibition project, primary screen (AID 1101); conditions: HEK293 splicing luciferase reporter, 24 h, higher = more signal, called active from +8 up or from −8 down;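 further: HEK293 cells carrying a splicing-competent luciferase reporter gene; test concentration not given here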
[15] = biological target: Fibroblast growth factor 10 (Homo sapiens) (UniProt O15520); assay: compounds binding fibroblast growth factor 10 – biochemical, small-molecule microarray, 635 nm fluorescence, primary screen (AID 1102); conditions: FGF10 binding, fluorescence 635 nm, higher = more signal
[16] = system: glycogen synthase kinase-3 (GSK3A per assay name; protocol says GSK3B); assay: compounds binding glycogen synthase kinase-3 – biochemical, small-molecule microarray, 635 nm fluorescence, GSK3A, primary screen (AID 1103); conditions: fluorescence 635 nm, higher = more signal; further: the record names both GSK3A and GSK3B
[17] = biological target: Epidermal growth factor receptor (Homo sapiens) (UniProt P00533); assay: compounds binding epidermal growth factor receptor – biochemical, small-molecule microarray, 635 nm fluorescence, primary screen (AID 1104); conditions: EGFR binding, higher = more signal;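 further: score merges 667 nm emission intensity with spot signal to noise over triplicate slides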
[18] = biological target: Follistatin-related protein 3 (Homo sapiens) (UniProt O95633); assay: compounds binding follistatin-related protein 3 – biochemical, small-molecule microarray, 635 nm fluorescence, primary screen (AID 1105); conditions: FSTL3 binding, higher = more signal;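 further: score merges emission near 667 nm and signal to noise per printed spot across three slides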
[19] = biological target: Dickkopf-related protein 1 (Homo sapiens) (UniProt O94907); assay: small molecules binding DKK1 protein – biochemical, small-molecule microarray, 635 nm fluorescence scan, primary screen (AID 1106); conditions: higher = more signal;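 further: score merges emission near 667 nm with signal to noise over three replicate slides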
[20] = system: Inhibin beta A chain (activin A); assay: small molecules binding activin A – biochemical, small-molecule microarray, 635 nm fluorescence scan, primary screen (AID 1107); conditions: INHBA, higher = more signal;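 further: mouse activin A protein probed at 4.33 µg/mL on printed slides; score merges bound-protein fluorescence near 667 nm with spot signal-to-noise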

Sequence of Torsin-1A-interacting protein 2 (Homo sapiens) (Q8NFQ8 whole entry, looked up): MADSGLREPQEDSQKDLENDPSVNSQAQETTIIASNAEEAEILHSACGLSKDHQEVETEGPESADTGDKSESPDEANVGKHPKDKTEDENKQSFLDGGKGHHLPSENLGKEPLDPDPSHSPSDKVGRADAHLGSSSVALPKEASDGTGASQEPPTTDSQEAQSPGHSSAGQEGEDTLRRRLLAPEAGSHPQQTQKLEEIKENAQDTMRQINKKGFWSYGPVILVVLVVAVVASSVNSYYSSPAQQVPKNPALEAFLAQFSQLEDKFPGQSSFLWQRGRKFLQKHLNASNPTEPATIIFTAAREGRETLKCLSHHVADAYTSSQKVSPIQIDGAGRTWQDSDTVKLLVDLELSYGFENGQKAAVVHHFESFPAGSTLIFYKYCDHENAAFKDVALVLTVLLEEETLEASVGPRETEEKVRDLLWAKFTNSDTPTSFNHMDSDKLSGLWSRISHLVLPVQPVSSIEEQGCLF
Sequence of Fibroblast growth factor 10 (Homo sapiens) (O15520 whole entry, looked up): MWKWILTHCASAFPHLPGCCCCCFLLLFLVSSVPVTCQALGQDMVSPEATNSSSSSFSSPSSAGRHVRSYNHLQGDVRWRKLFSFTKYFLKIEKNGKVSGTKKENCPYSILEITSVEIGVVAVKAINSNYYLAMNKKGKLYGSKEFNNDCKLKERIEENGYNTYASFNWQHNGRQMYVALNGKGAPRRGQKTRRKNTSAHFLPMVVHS
Sequence of Follistatin-related protein 3 (Homo sapiens) (O95633 whole entry, looked up): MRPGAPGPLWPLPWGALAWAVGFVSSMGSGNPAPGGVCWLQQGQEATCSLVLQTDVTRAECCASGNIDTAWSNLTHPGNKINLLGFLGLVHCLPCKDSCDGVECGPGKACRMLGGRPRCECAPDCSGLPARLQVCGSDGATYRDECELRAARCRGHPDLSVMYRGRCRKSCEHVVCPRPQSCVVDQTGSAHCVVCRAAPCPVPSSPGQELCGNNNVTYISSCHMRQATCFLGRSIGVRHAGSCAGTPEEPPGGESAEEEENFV
Sequence of Epidermal growth factor receptor (Homo sapiens) (P00533 whole entry, looked up): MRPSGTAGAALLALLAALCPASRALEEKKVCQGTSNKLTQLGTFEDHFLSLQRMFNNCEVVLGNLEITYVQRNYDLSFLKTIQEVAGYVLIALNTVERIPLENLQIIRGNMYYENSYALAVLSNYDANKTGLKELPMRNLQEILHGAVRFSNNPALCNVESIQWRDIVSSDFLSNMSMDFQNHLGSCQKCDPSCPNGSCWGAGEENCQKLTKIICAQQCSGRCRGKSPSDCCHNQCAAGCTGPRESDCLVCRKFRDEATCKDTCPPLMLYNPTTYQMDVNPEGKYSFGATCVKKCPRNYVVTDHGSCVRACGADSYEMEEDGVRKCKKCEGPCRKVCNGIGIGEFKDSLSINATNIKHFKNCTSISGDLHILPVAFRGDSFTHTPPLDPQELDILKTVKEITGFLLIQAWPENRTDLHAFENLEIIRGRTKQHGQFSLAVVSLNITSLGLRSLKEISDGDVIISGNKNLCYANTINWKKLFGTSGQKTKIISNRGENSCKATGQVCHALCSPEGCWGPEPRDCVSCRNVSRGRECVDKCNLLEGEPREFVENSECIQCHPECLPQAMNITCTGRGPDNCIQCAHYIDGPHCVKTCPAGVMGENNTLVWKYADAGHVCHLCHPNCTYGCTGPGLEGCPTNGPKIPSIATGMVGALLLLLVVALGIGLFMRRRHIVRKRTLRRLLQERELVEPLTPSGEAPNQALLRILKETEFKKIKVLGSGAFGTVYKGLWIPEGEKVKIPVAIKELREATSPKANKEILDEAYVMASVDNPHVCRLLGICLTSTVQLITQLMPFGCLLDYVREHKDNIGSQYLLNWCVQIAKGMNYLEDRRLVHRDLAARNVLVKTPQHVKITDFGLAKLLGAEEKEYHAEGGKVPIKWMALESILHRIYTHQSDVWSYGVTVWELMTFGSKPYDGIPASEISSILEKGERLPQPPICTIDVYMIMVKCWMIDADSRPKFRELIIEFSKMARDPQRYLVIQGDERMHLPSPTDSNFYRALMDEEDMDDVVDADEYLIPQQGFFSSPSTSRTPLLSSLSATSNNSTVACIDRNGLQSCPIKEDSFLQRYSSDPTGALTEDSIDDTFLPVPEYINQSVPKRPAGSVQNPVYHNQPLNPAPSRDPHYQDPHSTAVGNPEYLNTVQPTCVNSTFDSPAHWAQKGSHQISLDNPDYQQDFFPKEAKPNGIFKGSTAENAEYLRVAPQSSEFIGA
Sequence of Dickkopf-related protein 1 (Homo sapiens) (O94907 whole entry, looked up): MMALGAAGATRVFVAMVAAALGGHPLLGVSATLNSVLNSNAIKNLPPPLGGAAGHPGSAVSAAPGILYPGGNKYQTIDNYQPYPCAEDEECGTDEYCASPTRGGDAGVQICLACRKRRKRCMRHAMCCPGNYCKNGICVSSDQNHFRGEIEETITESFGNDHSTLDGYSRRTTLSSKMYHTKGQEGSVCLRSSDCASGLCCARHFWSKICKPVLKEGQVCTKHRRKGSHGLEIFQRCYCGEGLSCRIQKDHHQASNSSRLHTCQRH
Sequence of Neurogenic locus notch homolog protein 3 (Homo sapiens) (Q9UM47 whole entry, looked up): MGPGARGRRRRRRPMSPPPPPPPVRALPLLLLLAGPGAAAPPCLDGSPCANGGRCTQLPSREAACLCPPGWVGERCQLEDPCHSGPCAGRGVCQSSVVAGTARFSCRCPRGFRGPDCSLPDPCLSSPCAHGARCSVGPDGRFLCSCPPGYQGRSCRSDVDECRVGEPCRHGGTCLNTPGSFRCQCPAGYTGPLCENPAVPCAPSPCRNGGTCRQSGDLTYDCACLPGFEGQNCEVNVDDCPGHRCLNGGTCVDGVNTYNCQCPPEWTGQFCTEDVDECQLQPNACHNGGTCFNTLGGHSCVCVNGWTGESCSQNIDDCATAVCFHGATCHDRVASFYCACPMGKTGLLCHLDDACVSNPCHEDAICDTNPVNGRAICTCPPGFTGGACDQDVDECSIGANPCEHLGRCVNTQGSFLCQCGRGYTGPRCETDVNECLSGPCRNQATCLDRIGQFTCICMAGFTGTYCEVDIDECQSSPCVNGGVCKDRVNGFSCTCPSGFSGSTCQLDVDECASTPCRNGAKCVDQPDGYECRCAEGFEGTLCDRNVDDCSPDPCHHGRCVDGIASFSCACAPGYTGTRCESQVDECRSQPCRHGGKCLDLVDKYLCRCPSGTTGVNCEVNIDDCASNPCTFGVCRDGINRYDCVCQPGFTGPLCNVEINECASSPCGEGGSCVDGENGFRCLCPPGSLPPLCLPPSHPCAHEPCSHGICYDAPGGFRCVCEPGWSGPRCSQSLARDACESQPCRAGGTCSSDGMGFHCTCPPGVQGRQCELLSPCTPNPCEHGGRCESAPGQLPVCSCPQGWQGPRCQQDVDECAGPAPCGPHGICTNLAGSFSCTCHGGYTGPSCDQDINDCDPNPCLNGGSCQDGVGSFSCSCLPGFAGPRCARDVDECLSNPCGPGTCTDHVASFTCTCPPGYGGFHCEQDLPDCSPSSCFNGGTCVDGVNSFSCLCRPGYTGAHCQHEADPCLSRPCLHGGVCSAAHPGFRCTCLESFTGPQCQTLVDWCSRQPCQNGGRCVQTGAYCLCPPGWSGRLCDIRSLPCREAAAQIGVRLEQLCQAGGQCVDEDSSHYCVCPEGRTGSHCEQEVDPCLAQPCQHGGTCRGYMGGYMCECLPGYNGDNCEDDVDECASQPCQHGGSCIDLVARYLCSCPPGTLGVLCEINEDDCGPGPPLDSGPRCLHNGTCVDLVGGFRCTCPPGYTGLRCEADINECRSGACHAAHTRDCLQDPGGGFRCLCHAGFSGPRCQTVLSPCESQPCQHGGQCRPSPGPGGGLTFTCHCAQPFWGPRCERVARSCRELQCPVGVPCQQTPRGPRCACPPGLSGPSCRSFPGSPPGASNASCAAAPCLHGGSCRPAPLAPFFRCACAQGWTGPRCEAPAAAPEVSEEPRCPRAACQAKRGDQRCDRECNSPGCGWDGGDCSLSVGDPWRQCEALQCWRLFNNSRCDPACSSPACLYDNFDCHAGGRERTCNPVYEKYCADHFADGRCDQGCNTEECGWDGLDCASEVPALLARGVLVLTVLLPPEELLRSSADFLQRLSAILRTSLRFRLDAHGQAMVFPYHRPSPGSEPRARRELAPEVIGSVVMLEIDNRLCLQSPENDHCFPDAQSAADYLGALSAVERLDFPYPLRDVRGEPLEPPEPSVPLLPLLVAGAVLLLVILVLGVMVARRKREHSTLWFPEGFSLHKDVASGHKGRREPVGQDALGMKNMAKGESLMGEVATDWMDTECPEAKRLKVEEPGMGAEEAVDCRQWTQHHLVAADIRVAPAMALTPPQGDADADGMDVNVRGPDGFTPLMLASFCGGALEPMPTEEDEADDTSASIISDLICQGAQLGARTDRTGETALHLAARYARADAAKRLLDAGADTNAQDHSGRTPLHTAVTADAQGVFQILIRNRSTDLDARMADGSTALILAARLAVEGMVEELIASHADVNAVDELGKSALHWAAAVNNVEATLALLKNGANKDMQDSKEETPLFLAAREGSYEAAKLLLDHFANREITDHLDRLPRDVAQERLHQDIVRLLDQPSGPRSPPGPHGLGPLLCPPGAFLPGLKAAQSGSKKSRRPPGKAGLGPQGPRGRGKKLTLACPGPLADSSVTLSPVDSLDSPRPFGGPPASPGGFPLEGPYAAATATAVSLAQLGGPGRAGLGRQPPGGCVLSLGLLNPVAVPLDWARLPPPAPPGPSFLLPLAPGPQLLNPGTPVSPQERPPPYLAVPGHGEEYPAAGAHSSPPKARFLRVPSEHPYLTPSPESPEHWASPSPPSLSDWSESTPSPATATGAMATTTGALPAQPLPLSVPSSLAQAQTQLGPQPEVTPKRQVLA

Row | Compound | composite z-score [1] | z-score [2] | z-score [3] | z-score [4] | composite z-score [5] | z-score [6] | composite z-score [7] | composite z-score [8] | composite z-score [9] | composite z-score [10] | composite z-score [11] | composite z-score [12] | composite z-score [13] | z-score [14] | composite z-score [15] | composite z-score [16] | composite z-score [17] | composite z-score [18] | composite z-score [19] | composite z-score [20]
1 | CO[C@@H]1COC(=O)CC=C[C@@H](C)[C@H](OC)COC(=O)[C@H](COCc2ccccc2)NC(=O)CC=C[C@H]1C | 0.234 | 0.122 (inactive) | -0.556 (inactive) | -0.0857 (inactive) | -1.32 | 0.024 (inactive) | -0.185 | 0.846 | -0.778 | -0.231 | 1.56 | -0.516 | -1.15 | 0.0688 (inactive) | 0.303 | -0.112 | 0.461 | 0.689 | 0.444 | 1.87
2 | CO[C@H]1COC(=O)[C@@H]2CCCN2C(=O)[C@@H](C)COC(=O)CC=C[C@@H]1C | 1.47 | -0.62 (inactive) | 0.0569 (inactive) | -1.53 (inactive) | -0.652 | 0.264 (inactive) | -0.238 | 0.927 | 0.665 | 0.0082 | 0.474 | -0.342 | -0.919 | 0.00841 (inactive) | 0.618 | 1.05 | 1.15 | 1.11 | 1.1 | -0.24
3 | CO[C@H]1O[C@H](CO)[C@@H](OC(=O)Nc2ccc3c(c2)OCO3)[C@H](OC(=O)Nc2ccccc2-c2ccccc2)[C@@H]1OC(=O)Nc1ccccc1-c1ccccc1 | 1.54 | 2.12 (inactive) | 1.8 (inactive) | 0.91 (inactive) | 3.27 | 0.39 (inactive) | 0.0427 | 0.943 | 1.07 | -0.0179 | 1.29 | 0.277 | 0.542 | 0.176 (inactive) | 1.38 | 1.15 | 0.23 | 0.936 | 0.271 | -0.548
4 | C=CC[C@@H]1C=C[C@H](ON=C(C)CCN2CCc3nc(CC)c(CC)cc3C2)[C@@H](CO)O1 | 1.21 | -1.12 (inactive) | -0.0455 (inactive) | -0.384 (inactive) | 1.07 | 0.544 (inactive) | 0.0522 | 0.981 | 0.717 | -0.0435 | 1.17 | 0.0057 | 0.386 | 0.00248 (inactive) | -0.0543 | 0.491 | 0.609 | 1.14 | 0.907 | 1.8
5 | O=C1C[C@@H](O)[C@@H](O)[C@@H]2[C@@H]3C(=O)N(C4CCCCC4)C(=O)[C@@H]3CC[C@H]12 | 0.387 | -0.16 (inactive) | -0.268 (inactive) | 0.0415 (inactive) | 0.294 | 0.666 (inactive) | -0.185 | 0.467 | 0.786 | -0.127 | 0.523 | -0.376 | -0.711 | 0.804 (inactive) | 0.438 | 0.919 | 0.634 | 0.553 | 0.718 | -0.294
6 | CC(C)(C)N1CC=CC23O[C@@H]4C=CCCOC(=O)C4[C@H]2C(=O)N(CCCCCO)[C@@H]3C1=O (stereo not given in full) | 0.937 | 0.37 (inactive) | 0.501 (inactive) | -0.215 (inactive) | 1.74 | 0.261 (inactive) | -0.13 | 0.304 | 0.0136 | 0.0912 | 1.87 | -0.399 | 0.0199 | 0.164 (inactive) | -0.0123 | 0.126 | -0.0688 | -0.361 | -0.236 | 0.773
7 | CCOC(=O)NN=C1C[C@@H](O)[C@@H](O)[C@@H]2[C@@H]3C(=O)N(C(C)(C)C)C(=O)[C@@H]3CC[C@@H]12 | -0.172 | -1.04 (inactive) | 0.213 (inactive) | -0.626 (inactive) | -0.786 | 0.572 (inactive) | -0.0569 | 0.261 | -0.861 | 0.0021 | -0.241 | 0.166 | 0.599 | 0.172 (inactive) | 0.34 | -1.09 | 0.43 | -1 | -0.567 | -2.83
8 | COC(=O)CC=C[C@H](C)[C@@H](OCc1ccccc1Br)C(C)C | 0.204 | -0.0851 (inactive) | -0.552 (inactive) | 0.393 (inactive) | -0.117 | -0.295 (inactive) | -0.228 | 0.168 | -0.0294 | -0.167 | -0.0201 | -0.371 | -0.397 | -0.76 (inactive) | 0.321 | -0.243 | 0.195 | 0.285 | 0.292 | 0.0114
9 | CCCCC(=C=CC[C@H](O)c1ccccc1OCCO)C[C@H](O)COCc1ccccc1 | -0.0855 | 0.115 (inactive) | -0.729 (inactive) | -0.659 (inactive) | 1.03 | 0.0754 (inactive) | -0.145 | -0.142 | -0.171 | -0.12 | 1.45 | -0.001 | 0.309 | -0.139 (inactive) | 0.0624 | -0.285 | -0.792 | -0.349 | -0.355 | 0.778
10 | CC(=O)OC[C@H]1O[C@H](CCON=C[C@@H](C)[C@H](OCc2ccccc2)C(C)C)C=C[C@@H]1OC(C)=O | 1.12 | -0.283 (inactive) | -0.205 (inactive) | -0.3 (inactive) | -0.169 | -0.608 (inactive) | -0.138 | 0.559 | 0.226 | -0.0093 | 0.343 | -0.36 | -0.743 | 0.244 (inactive) | 0.2 | 0.608 | 0.365 | 0.274 | 0.564 | -0.0819
